In all, about 340,000 compounds went through this assay and about 2,100 (0.62%) were called active.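 The calls were made as follows: active = first-screen hits whose inhibition reached a set limit at any dose in the follow-up dose series; inconclusive = inhibition above the set first-screen limit but never retested; inactive = the rest.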 Only a sample is shown. Measured potencies and affinities stand elsewhere.
Target: Rac GTPase-activating protein 1 (Homo sapiens) (UniProt Q9H0H5)
Assay: MgcRacGAP GTPase-activating activity inhibitors, confirmation, biochemical, ADP Hunter fluorescence, primary and confirmatory (AID 624330);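 also: fluorescence reports GDP produced by GAP-driven GTP hydrolysis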
Conditions: MgcRacGAP-stimulated Rac1 GTP hydrolysis, at 30 µM, hits give high values, GST-tagged Rac1 F28L mutant substrate

Sequence of Rac GTPase-activating protein 1 (Homo sapiens) (Q9H0H5 whole entry, looked up): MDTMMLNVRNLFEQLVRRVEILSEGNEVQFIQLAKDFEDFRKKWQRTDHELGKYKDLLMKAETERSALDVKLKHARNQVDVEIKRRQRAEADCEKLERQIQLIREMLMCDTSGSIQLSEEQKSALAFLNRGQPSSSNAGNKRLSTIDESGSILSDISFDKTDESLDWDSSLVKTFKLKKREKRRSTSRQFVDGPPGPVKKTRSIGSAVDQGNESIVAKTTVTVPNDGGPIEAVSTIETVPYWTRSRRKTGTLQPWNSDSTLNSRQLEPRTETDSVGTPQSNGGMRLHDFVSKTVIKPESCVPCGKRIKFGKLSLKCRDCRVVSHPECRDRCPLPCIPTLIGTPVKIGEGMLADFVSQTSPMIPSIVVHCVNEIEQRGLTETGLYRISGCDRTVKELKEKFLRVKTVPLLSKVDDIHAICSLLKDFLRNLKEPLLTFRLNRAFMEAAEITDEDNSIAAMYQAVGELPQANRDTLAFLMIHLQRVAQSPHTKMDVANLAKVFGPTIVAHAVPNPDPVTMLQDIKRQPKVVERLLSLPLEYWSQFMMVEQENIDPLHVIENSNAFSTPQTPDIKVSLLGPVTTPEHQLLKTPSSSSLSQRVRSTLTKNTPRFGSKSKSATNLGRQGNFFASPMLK

inhibition, inactive:
COc1ccc(N=Cc2cc(Cl)ccc2O)cc1Cl 15.8%
Oc1ccc(Cl)cc1C=Nc1ccc(Br)cc1 7.16%
c1ccc(C2=Nn3c(nnc3-c3ccco3)SC2)cc1 18%
Fc1ccc(C2=Nn3c(nnc3-c3ccco3)SC2)cc1 1.81%
CN(CC(=O)NCc1ccncc1)S(=O)(=O)c1cc(Cl)ccc1Cl 1.23%
COc1ccc(NC(=O)c2c[nH]c(=O)n(-c3ccc(C)c(C)c3)c2=O)cc1OC -10.4%
CC1=NN(c2ccccc2)C(=O)C1(C)C 12.1%
CC1=NN(c2ccccc2)C(=O)C1c1ccccc1 (centres undefined) 26.3%
COc1ccc(CNC(=O)CSc2nnc3c(n2)[nH]c2ccccc23)cc1 3.19%
Cc1ccc(NCCCn2cnc3c(OCc4ccccc4)ncnc32)cc1C 26.1%
CSc1ncnc2c1ncn2CCCNCc1ccccc1 17.1%
CSc1ncnc2c1ncn2CCCNCCCc1ccccc1 17.5%
COc1ncnc2c1ncn2CCCNCc1ccccc1 20.3%
CCOCCCNC(=O)c1cc(Cl)c(NC(=O)C2=C(C)OCCS2)cc1OC 9.37%
OCC[C@H]1C[C@@H](O)[C@H](O)[C@]2(CCc3ccccc3CO2)O1 -0.41%
CCN1CCN(c2cc(N3CCN(C(=O)c4ccco4)CC3)c3c4c(onc24)-c2ccccc2C3=O)CC1 25.5%
CN1CCN(c2cc(N3CCN(C(=O)c4ccco4)CC3)c3c4c(onc24)-c2ccccc2C3=O)CC1 14.2%
Cc1nc(NC(=O)CCCC(=O)Nc2nc(C)c(C)s2)sc1C 3.32%
CCc1cc(=O)oc2c(C)c(OC(C)C(=O)NCC3CCC(C(=O)O)CC3)ccc12 (centres undefined) 0.46%
CCN(C(=O)Cn1cc(C(=O)C(=O)N2CCOCC2)c2ccccc21)c1ccccc1 7.38%
C=C(CC)C(=O)c1ccc(OCC(=O)O)c(Cl)c1Cl 4.69%
O=C(O)COc1ccc2nsnc2c1Cl 6.84%
CN1CCN(C(=O)CN(CCc2ccccc2)S(C)(=O)=O)CC1 1%
CS(=O)(=O)Nc1cccc(C2=NN(C(=O)c3cccc([N+](=O)[O-])c3)C(c3cccs3)C2)c1 (centres undefined) 7.25%
CC1(C)CC(CC(=O)Nc2ccccn2)C(=O)O1 (centres undefined) 3.54%
Cc1ccc(Oc2ncccc2/C=N/O)cc1 5.93%
Cc1cc(Cl)ccc1OC(C)C(=O)OCC(=O)Nc1ccc2[nH]c(=O)[nH]c2c1 (centres undefined) 1.09%
CN(C)/C=C1\NC(=S)N(c2ccc(Cl)cc2)C1=O 17.9%
COc1ccc(N2C(=O)/C(=C/c3cccnc3)NC2=S)cc1 3.24%
CCN1C(=O)/C(=C\N(C)C)NC1=S 12%
COc1ccc(N2C(=O)/C(=C/c3cccs3)NC2=S)cc1 9.24%
Cc1cccc(C)c1NC(=O)C1CCN(S(C)(=O)=O)CC1 -16.2%
O=C(O)c1cc(O)c2c(c1)C(=O)c1cccc(O)c1C2=O 28.8%
O=C1C=C(O)c2cccc(O)c2C1=O 0.71%
CNC(=O)c1sc(=S)n(-c2ccc(OC)cc2)c1N 3.75%
Cc1cccc(-c2ncc(S(=O)(=O)C(C)(C)C)c(N)n2)c1 -7.62%
CC(=O)Nc1ccc(N(C(=O)CNC(=O)c2ccco2)C(C(=O)NCc2ccco2)c2ccccc2F)cc1 (centres undefined) 4.97%
Cc1cccc(C(=O)NC(C)c2ccc(-n3ccnc3)cc2)c1C (centres undefined) 5%
COc1ccc([N+](=O)[O-])cc1NC(=O)C(C)NNC(=O)c1cccc([N+](=O)[O-])c1 (centres undefined) 4.39%
CN(C)C=Nc1ccc(Cl)c(Cl)c1 2.39%
CN(C)C=Nc1ccc2nn(-c3ccccc3)nc2c1 6.6%
Cc1c(C(c2cc(O)ccc2O)c2c(C)n(C)n(-c3ccccc3)c2=O)c(=O)n(-c2ccccc2)n1C -9.5%
CCCN(C(=O)c1cccs1)c1c(N)n(Cc2ccccc2)c(=O)[nH]c1=O 4.88%
CSc1ncccc1C(=O)Nc1cc(C)ccn1 11.2%
COc1ccc(CC(=O)NCC2CCCN(Cc3ccc(F)c(OC)c3)C2)cc1 (centres undefined) -1.16%
CC1=C(C(=O)N2CCOCC2)CC(CC(=O)NC2CCCC2)C(=O)N1Cc1ccc(F)cc1 (centres undefined) 14.4%
COc1ccc(NC(=O)NNC(=O)COc2ccc3cc(Br)ccc3c2)cc1 9.2%
COc1ccc2cc(OCC(=O)NNC(=O)Nc3ccc(OC)c(OC)c3)ccc2c1 17.7%
COc1cccc(NC(=O)NNC(=O)COc2ccc3ccccc3c2)c1 2.17%
COc1ccc(NC(=O)NNC(=O)COc2ccc3ccccc3c2)cc1 5.22%
COc1ccc(C(=O)N2CCNC(=O)C2CC(=O)Nc2cccc(Cl)c2Cl)cc1 (centres undefined) -0.3%
O=Cc1cn(-c2ccccc2)nc1-c1cccc([N+](=O)[O-])c1 6.3%
COc1ccc(C2NN=C(c3ccc(C)cc3)S2)cc1OC (centres undefined) -0.47%
COc1ccc(C2NN=C(c3ccc(C)cc3)S2)cc1 (centres undefined) 7.81%
COc1ccc(NC(=O)CC2C(=O)NCCN2C(=O)c2ccccc2)cc1 (centres undefined) 6.95%
Nc1nc(-c2ccccc2)cn1/N=C/c1ccccc1 3.51%
CC(=O)N(C(C)=O)c1nc(-c2ccccc2)cn1/N=C/c1ccccc1 7.71%
Cc1ccc(S(=O)(=O)CCC(=O)Nc2nc(-c3cccnc3)cs2)cc1 -10.2%
CCCc1nn2c(=O)cc(CSCC(=O)Nc3ccc(OC)cc3)nc2s1 1.76%
Cc1nnc(N2C(=O)C(O)=C(C(=O)c3ccco3)C2c2cccc3ccccc23)s1 (centres undefined) 7.61%
CC(C)(O[C@@H]1O[C@H](CO)[C@@H](O)[C@H](O)[C@H]1O)[C@H]1Cc2cc3ccc(=O)oc3cc2O1 3.49%
O=C(CNS(=O)(=O)c1ccc([N+](=O)[O-])cc1)N/N=C\c1ccc(O)cc1 20.8%
O=C(N/N=C/c1ccc(OCc2ccccc2)cc1)c1cc[n+](Cc2ccccc2)cc1 13.8%
CC(=O)Nc1ccc(/C=N\NC(=O)CNS(=O)(=O)c2ccc([N+](=O)[O-])cc2)cc1 9.49%
O=C(CNC(=O)c1ccccc1Br)N/N=C/c1cccnc1 7.98%
O=C(N/N=C/c1ccc(Br)cc1)c1cc[n+](Cc2ccccc2)cc1 4.25%
O=C(CNS(=O)(=O)c1ccccc1)N/N=C\c1ccc(Cl)cc1 7.25%
CC(=O)Nc1ccc(/C=N/NC(=O)CNS(=O)(=O)c2ccccc2)cc1 9.41%
O=C(CNC(=O)c1ccccc1Br)N/N=C/c1ccccc1O 5.07%
COc1cc(C2N(c3cc(C)on3)C(=O)C3CCCN32)cc(OC)c1OC (centres undefined) 4.47%
CCOC(=O)C(=O)/C(=C\N(C)C)c1onc(-c2c(F)cccc2Cl)c1C(=O)OC 4.69%
CSc1nc(C)cc(OCC#N)n1 5.78%
Cc1cccc(NC(=S)N2CCN(S(=O)(=O)c3ccc(F)cc3)CC2)c1 8.03%
CCCCCCN1C[C@@H](n2cc(COC(=O)c3ccccc3)nn2)[C@H](O)C[C@@H]1c1ccc(Cl)cc1 8.49%
Nc1ccc(-c2cn3cccnc3n2)cc1 -4.77%
COc1cccc(N2CCN(C(=O)CCc3nnc4ccc(N5CCCC5)nn34)CC2)c1 18%
O=C(COc1ccc(Cl)cc1)Nc1cc(S(=O)(=O)N2CCCCC2)ccc1N1CCCCC1 -10.3%
C=CCNC(=O)c1snnc1-c1ccccc1 5.75%
CCN(CC)c1ccc(/C=N/NC(=O)Cc2cccs2)cc1 18.5%
O=C(C[n+]1ccccc1)N/N=C/c1ccc(Br)cc1 -2.09%
O=C(Cn1cnc([N+](=O)[O-])n1)N/N=C/c1ccccc1O 4.85%
O=C(Cn1cnc([N+](=O)[O-])n1)N/N=C/c1cc(Cl)ccc1O 11.2%
COc1ccc(/C=N/NC(=O)Cc2cccs2)cc1 3.05%
O=C(C[n+]1ccccc1)N/N=C/c1ccc(C(=O)O)cc1 2.14%
CCOc1ccc(NC(=O)COc2cccc3cccnc23)cc1S(=O)(=O)N1CCCC1 5.24%
CC(C)c1[nH]nc2c1C(c1cccs1)C(C#N)=C(N)O2 (centres undefined) 8.28%
CC(C)(C)S(=O)(=O)c1cnc2c(S(=O)(=O)c3ccccc3)cnn2c1N -3.04%
N#CCC(=O)Nc1ccc(C(=O)OCC(=O)N=c2sccn2Cc2ccccc2Cl)cc1 5.66%
CCOC(=O)c1c[nH]c(=O)c(Br)c1O 4.86%
COc1ccc(NS(=O)(=O)c2cc(NC(=O)c3ccco3)ccc2N2CCCC2)cc1 -4.14%
COc1ccc(C(=O)OCC(=O)Nc2ncc([N+](=O)[O-])s2)cc1OC 21.6%
O=C(COC(=O)COc1ccccc1)Nc1ncc([N+](=O)[O-])s1 11.1%
C/C(=N\OC(=O)Nc1ccc(Cl)cc1)c1ccc(F)c(F)c1 6.77%
CCOC(=O)N1CCN(C(=O)Cc2cccs2)CC1 9.5%

From PubChem BioAssay AID624330 (Southern Research Specialized Biocontainment Screening …, 2012)
